# Compound activity as filed in PubChem.
# HSP90 refold inh – blocks HSP90-mediated luciferase refolding in reticulocyte lysate; inhibition, % at 5.6 µM; Rabbit reticulocyte lysate, luciferase refolding luminescence, 3 h; AID 1789; actives 0.91% (n = 290,000);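 active = inhibition above the screen-wide mean plus 3 SD, computed separately per campaign, cut at about 16% in these data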;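 also: 0% = DMSO wells and 100% = 60 µM geldanamycin wells; inhibitors lower the luminescence because luciferase stays unfolded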
# GAA850 FXN act – frataxin GAA850 promoter activation | AID 540364 | actives 0.56% (n = 360,000) | HEK293 lucGAA850 FXN promoter luciferase reporter, 24 h; percent of 10 µM SAHA response | activation, % at 6 µM;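 active = activation above the average of all compounds screened plus 3 SD, cutoff fixed separately per campaign, cut at about 7.5% in these data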;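 also: 0% = DMSO wells and 100% = 10 µM SAHA wells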
# SMARCA2 activ – activators of SMARCA2 function | MG213 cells, MMTV-luciferase reporter, dexamethasone, overnight | activation, % at 9.1 µM | actives 1% (n = 370,000); in the data active = activation above about 7.8%;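 also: 0% = vehicle wells and 100% = reference activator wells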
# AI-2 QS modul – modulates the Vibrio harveyi AI-2 quorum sensing system; activity change, % at 7.5 µM; Vibrio harveyi JMH597 AI-2 luminescence/OD600 ratio, 9 h; hits give low values; strain lacks LuxN and CqsS sensors; 0 = neutral-control median; actives 0.4% (n = 300,000); AID 2094; in the data active = activity change below about -75%, passing the limit was not always enough; inconclusive = no clear call, values can overlap the other calls;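 also: luminescence divided by OD600 gain over 9 h not by final OD600 alone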
# PG9 binder – small molecules binding HIV-1 gp120 antibody PG9. TR-FRET gp120-PG9 antibody binding. inhibition, % at 6.7 µM. actives 0.43% (n = 360,000). AID 624416; in the data active = inhibition above about 8.5%
# HSF1 inhib – HSF1 inhibition; actives 0.77% (n = 300,000); AID 2098; activity change, negative = inhibition, % at 7.5 µM (by protocol); NIH3T3-HGL HSE-luciferase, MG132-induced, luminescence 8 h; hits give low values;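 active = more than half of replicate wells show activity change below -50%, luminescence cut by over half; inconclusive = some wells, but at most half, below -50%; inactive = no replicate well below -50%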;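 also: luciferase reports HSF-1 transcriptional activity via heat shock element; 0% = median of DMSO wells and -100% = zero luminescence signal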
# An asterisk follows results filed as active; ? = inconclusive; / = no result shown. Sampled rows, rich in hits. Any-hit rate of the full collection: about 3.4%.
SMILES,HSP90 refold inh,GAA850 FXN act,SMARCA2 activ,AI-2 QS modul,PG9 binder,HSF1 inhib
Cc1cc2cc3c(cc2nc1SCC(=O)N1c2ccccc2CC1C)OCO3 (stereo unspecified),17*,0,0,5,-5,-1
CCC(C(=O)O)n1nc(-c2ccccc2)c2cc(Cl)ccc21 (stereo unspecified),-1,1,0,13,1,-5
O=C(N/N=C/c1sc2ccccc2c1O)c1ccccc1,5,-10,/,-81*,/,197
COc1cccc2c1C(=O)c1c(O)c3c(c(O)c1C2=O)C[C@@](O)(C(=O)CO)C[C@@H]3O[C@H]1C[C@H](N)[C@@H](O)[C@H](C)O1,/,-7,/,11,/,-75*
Cc1nc(-c2noc(-c3ccccc3Cl)n2)c(C(F)(F)F)o1,4,1,1,2,-1,31
Cc1ccccc1-n1c(C)nc2ccccc21,-3,-1,-4,2,0,-53*
CCOC(=O)[C@@H]1CSCCS(=O)(=O)N1C(=O)[C@H](CC(C)C)NC(=O)OC(C)(C)C,/,/,-4,/,0,/
COc1cc(CN2C[C@@H](CO)O[C@@H](n3cnc4c(Nc5ccccc5)ncnc43)C2)cc(OC)c1OC,/,0,-2,/,-2,/
CN(C(=O)CN1C(=O)S/C(=C\c2ccccc2)C1=O)C1CCS(=O)(=O)C1 (stereo unspecified),4,1,-1,12,0,-86*
CCN(CC(=O)Nc1c(F)cccc1F)C(=O)CCc1nc2ccccc2c(=O)[nH]1,/,3,-2,13,0,2
CNC(=O)C1C(=S)NC(N)=C(C#N)C1c1ccccc1 (stereo unspecified),2,0,-2,29,0,-72*
CCOC(=O)c1c(CSCc2ccccc2)oc2ccc(O)c(CN(C)C)c12,2,1,-7,-4,-1,-79*
COc1ccc(-c2cc3cc(F)ccc3cn2)cc1,/,3,2,/,-2,/
C[C@H]1O[C@@H](n2cc(F)c(=O)[nH]c2=O)[C@H](O)[C@@H]1O,/,0,-3,-83*,-2,-1
Cc1nc2ccc(NC(=O)c3c(Cl)cccc3Cl)cc2c(=O)[nH]1,/,/,6,/,/,/
C[C@@H]1C=CCCO[C@]12C(=O)N(Cc1ccc(Br)cc1)c1ccccc12,/,/,-6,/,-1,/
Cc1[nH]c2ccccc2c1CC(=O)Nc1ccc(Nc2cccnc2)c(-c2ccc(Oc3ccccc3)cc2)c1,/,/,-5,/,1,/
O=C(NCc1ccc(Cl)cc1)C1CCN(S(=O)(=O)c2cccnc2)CC1,-4,0,-2,-79*,-2,2
CCOC(=O)Cc1cnc(NC(=O)c2ccccc2)s1,-1,0,2,31,-2,-54*
O=C(O)c1cc(N/N=C/c2ccc(-c3ccccc3)cc2)ccc1Cl,29*,3,3,27,1,-12
Cc1ccc(NC(=O)COC(=O)c2cc(Cl)ccc2[N+](=O)[O-])cc1,-1,0,6,-92*,-2,-16
O=C(Nc1ccc2[nH]ncc2c1)c1cccc(F)c1,0,3,4,15,-1,2
COc1ccc(-c2cc(C(=O)NN=Cc3ccc(-c4ccccc4)cc3)[nH]n2)cc1,/,/,0,/,/,/
COc1ccc(OC)c(NC(=O)CSCC(=O)O)c1,3,2,-2,4,-1,-90*
O=C(NCc1ccccc1)[C@@H]1CCCN1C(=O)[C@H]1CCCN1C(=O)c1cc(F)cc(F)c1,/,/,-2,/,0,/
SMILES,HSP90 refold inh,GAA850 FXN act,SMARCA2 activ,AI-2 QS modul,PG9 binder,HSF1 inhib
COc1cc(C2C(C(=O)c3cc4ccccc4o3)=C(O)C(=O)N2c2cc(C)on2)cc(OC)c1OC (stereo unspecified),-2,0,3,1,2,25
COC(=O)c1ccc2nc(-c3cccc(Br)c3)c(Cc3cccc(Cl)c3)n2c1,/,/,-1,/,0,/
COc1ccc(OCC(=O)Nc2cc(S(=O)(=O)N3CCCCC3)ccc2OC)cc1,/,0,-1,23,2,5
O=C(NCc1nc(-c2ccccc2)no1)c1cccs1,-3,3,-4,-79*,0,-6
CN1C(=O)c2cc(NS(=O)(=O)c3ccc(F)cc3)ccc2OC[C@H]2O[C@@H](CC(=O)NCC(F)(F)F)CC[C@@H]21,/,/,-2,/,/,/
O=C(O)C1C2C=CC(C2)C1C(=O)Nc1ccc2c(c1)OCCO2 (stereo unspecified),2,-14,/,10,/,-57*
O=C(Nc1ccc([N+](=O)[O-])cc1)Nc1nc(-c2ccc(Cl)s2)cs1,-1,-11,-7,-86*,-4,-4
CCn1c2ccccc2c2cc(C=Nn3c(-c4ccccc4C)n[nH]c3=S)ccc21,/,/,-7,/,/,/
